Consider eleven compounds from PubChem BioAssay (NCATS).

SMILES strings stand for the structures. Records with an inconclusive call do not appear. The list shows a part of the results. Active and inactive are the calls of the source. Unless noted, calls come from the whole dose curve; as a rule, active = well fitted curve in the direction sought with a large enough effect; inconclusive = small, poorly fitted or top-dose-only effect, or another doubt; inactive = no such curve, though single readings can be large; an effect the other way counts as inactive or inconclusive.

For one assay, the target named is Furin (Homo sapiens) (UniProt P09958). Briefly: Furin counterscreen qHTS for Zika virus inhibitors (AID 1347149).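 For activity change, negative = inhibition: purified recombinant full-length human furin enzyme at 5 nM; fluorescence gain from furin cutting a BOC-RVRR-AMC peptide substrate over 15 min; top concentration of the series differs between compounds; plate controls were no-inhibitor control for no effect and no-enzyme control for full effect.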 Note: nearly all actives have a fitted effect of over 70% in size. Note: potency is the fitted concentration of half-maximal effect. An outline of the steps:
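Counterscreen measures cleavage of 2 microM BOC-RVRR-AMC, below its ~15 microM Km, by 5 nM full-length human furin at pH 7.0 after a 15-min compound preincubation. Inhibition derives from the 15-min fluorescence increase at 37C.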

The subject of assay [1] is Zika virus NS2B-NS3 protease (linked construct). Nature of the assay: Confirmatory screen NINDS AMC qHTS for Zika virus inhibitors (AID 1347152).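 Note: AMC fluorescence gain from cleaved Bz-Nle-KRR-AMC substrate over 15 min; top concentration of the series differs between compounds; 0% = no-inhibitor control and -100% = no-enzyme control; nearly all actives have a fitted effect of over 70% in size.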 In outline: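 Purified NS2B-NS3 protease with NS2B hydrophilic domain linked to NS3 protease domain by flexible linker, 1 nM final in 10 mM Tris-HCl pH 8.0, 0.01% Tween 20. Compounds preincubated 15 min, room temperature; Bz-Nle-KRR-AMC 10 microM (Km 18.3 µM); 15-min fluorescence change, 4-parameter Hill fit.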
In general terms: qHTS replaces the single test concentration by a dilution series.

Assay [2] has as its system Zika virus NS2B-NS3 protease (unlinked complex). Briefly: Confirmatory screen GU AMC qHTS for Zika virus inhibitors (AID 1347153).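 For Potency: enzyme at 25 nM with substrate at 10 µM below its Km of 18.3 µM; potency is the fitted concentration of half-maximal effect.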 Note: nearly all actives have a fitted effect of over 70% in size. In outline:
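Unlinked NS2B-NS3 complex (25 nM) in 10 mM Tris-HCl pH 8.0, 0.01% Tween 20 preincubated 15 min with compound, then 10 microM Bz-Nle-KRR-AMC (Km 18.3 µM). Fluorescence change over 15 min, normalized, Hill-fitted.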

For assay [3], the system named is Zika virus NS2B-NS3 protease (linked). Nature of the assay: 384 well plate NINDS AMC confirmatory qHTS for Zika virus inhibitors (AID 1347163).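 For activity change, negative = inhibition: linked protease at 5 30 or 60 nM final depending on run; fluorescence of AMC released from Ac-VKTGKR-AMC peptide cleaved by the protease; top concentration of the series differs between compounds; 0% = no-inhibitor control and -100% = no-enzyme control.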 Note: nearly all actives have a fitted effect of over 50% in size. Note: potency is the fitted concentration of half-maximal effect. An outline of the steps:
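Fluorescence at 355/460 nm was read after 25 minutes of cleavage of 30 microM Ac-VKTGKR-AMC at room temperature, in the dark. Before substrate addition, compounds (up to 1 mM final) sat ~15 minutes with 5, 30 or 60 nM linked protease. Signals were normalized to no-enzyme and no-inhibitor wells.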

Assay [4] concerns Zika virus NS2B-NS3 protease (linked construct). Nature of the assay: 384 well plate NINDS Rhodamine confirmatory qHTS for Zika virus inhibitors (AID 1347164).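 For activity change, negative = inhibition: top concentration of the series differs between compounds; plate controls were no-inhibitor control for no effect and no-enzyme control for full effect.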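 Note: fluorescence from protease cleavage of Ac-LKRR-rhodamine 110 substrate; nearly all actives have a fitted effect of over 65% in size.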 Note: potency is the fitted concentration of half-maximal effect. An outline of the steps: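 Linked protease at a final 5 nM, 30 nM or 60 nM was preincubated ~15 min with compounds, then given 10 microM Ac-LKRR-Rhodamine 110. Fluorescence (ex 485/em 538 nm) after 25 min in the dark at room temperature.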

Assay [5] concerns Zika virus NS2B-NS3 protease. Briefly: Primary screen GU AMC qHTS for Zika virus inhibitors (AID 1347154).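 For activity change, negative = inhibition: 0% = no-inhibitor control and -100% = no-enzyme control.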 Note: nearly all actives have a fitted effect of over 70% in size. Note: potency is the fitted concentration of half-maximal effect. In outline:
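Unlinked Zika NS2B hydrophilic domain/NS3 protease domain noncovalent complex (25 nM final) in 10 mM Tris-HCl pH 8.0, 0.01% Tween 20, with AMC peptide substrate. Fluorescence (ex 340, em 450 nm) change over 15 min, room temperature; percent inhibition fitted to 4-parameter Hill equation.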

Assay [6] is described as follows: Confirmatory screen GU Rhodamine qHTS for Zika virus inhibitors qHTS (AID 1347157). In outline:
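Percent inhibition derives from the 15-min fluorescence change (ex 480, em 540 nm), normalized to no-enzyme and no-inhibitor wells. Reactions contained 25 nM NS2B-NS3 complex and 1.5 microM substrate in 10 mM Tris-HCl pH 8.0.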

Assay [7] in a line: ZIKV-mCherry secondary qHTS for Zika virus inhibitors (AID 1347158). Note: top concentration of the series differs between compounds. In outline:
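Compounds were tested in Vero monkey kidney cells infected with recombinant mCherry-expressing Zika virus at MOI 1 for 48-72 h at 37 °C. Fixed cells were nuclear-stained and imaged, and infection rate was taken as the fraction of mCherry-positive cells.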

Assay [8] is described as follows: Confirmatory screen NINDS Rhodamine qHTS for Zika virus inhibitors (AID 1347161). Note: potency is the fitted concentration of half-maximal effect; nearly all actives have a fitted effect of over 60% in size. In outline: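 In 10 mM Tris-HCl pH 8.0 containing 0.01% Tween 20, linked NS2B-NS3 protease (25 nM final) is exposed to test compounds for 15 min. Cleavage of 1.5 microM Rhodamine110 substrate is tracked by fluorescence over 15 min.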
Assay [9] in a line: Tertiary RLuc qRT-PCR qHTS assay for Zika virus inhibitors (AID 1347169). Note: top concentration of the series differs between compounds; % is set by controls: 0 for no effect and ±100 for the full control effect; nearly all actives have a fitted effect of over 55% in size. An outline of the steps:
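Vero cells (1,000 per well) plated overnight at 37 degrees C, treated with compound in DMSO, then infected with recombinant ZIKV-RLuc (Cambodian) at MOI 1-2 for 48-72 hrs. Live-cell Renilla luciferase substrate added; luminescence read after 1-1.5 hrs.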

Assay [10] is described as follows: Primary qHTS for small molecule stabilizers of the endoplasmic reticulum resident proteome: Secreted ER Calcium Modulated Protein (SERCaMP) assay (AID 1508630). Note: % is set by controls: 0 for no effect and ±100 for the full control effect. An outline of the steps:
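The SH-SY5Y reporter protocol was run at 3 concentrations up to 38.3 uM (primary) or 11 concentrations (follow-up): 16 h compound, 100 nM thapsigargin for 4 h, then extracellular luciferase luminescence.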

The target in assay [11] is Cytochrome P450 3A4 (Homo sapiens) (UniProt P08684). Nature of the assay: qHTS Assay for Activators of Cytochrome P450 3A4 (AID 885). Note: nearly all actives have a fitted effect of over 65% in size. In outline:
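Human CYP3A4 dealkylates Luciferin-PPXE to luciferin, which luciferase detection converts to light. Substrate was at its KM (25uM), buffer 200mM KPO4, reaction 60 min at RT.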

A short description of assay [12]: Confirmation and Secondary Assay for Modulators of Hemoglobin Beta Chain Splicing at IVS2 654 locus (AID 910). Note: % of control where 0% means no effect. An outline of the steps:
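HeLa cells stably carrying EGFP interrupted by mutant beta-globin IVS2-654 intron (CMV-driven) were treated with compound for 2 days at 37C; corrected splicing was scored as total peak GFP intensity per well (488 nm excitation, 500-520 nm emission).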

The nature of assay [13]: Confirmation and Secondary Assay for Modulators of Hemoglobin Beta Chain Splicing at IVS2 705 locus (AID 930).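 Note: HeLa cells stably expressing the EGFP-705 splicing reporter; GFP fluorescence per well restored by corrected splicing of the IVS2-705 intron in EGFP; % of control where 0% means no effect.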 An outline of the steps:
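HeLa cells stably carrying EGFP interrupted by mutant beta-globin intron 2 (IVS2-705) treated 2 days at 37C with compound; 500 nM antisense PNA as control. Correct splicing read as total peak GFP intensity per well by laser-scanning cytometry.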

Assay [14] in a line: qHTS Assay for Lipid Storage Modulators (AID 1519; calls by dose curve; for activity change, negative = inhibition: % is set by controls: 0 for no effect and ±100 for the full control effect). The note with it: Drosophila S3 cells, BODIPY lipid droplet/cell ratio, laser cytometry, cells loaded with oleic acid. In outline: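 Cells seeded at 5,000 per well were treated with compounds over a concentration series and loaded with oleic acid (400 uM, as added). Lipid droplet fluorescence (488 nm excitation, 500-530 nm channel) was read by laser-scanning cytometry and normalized to 20 uM Triacsin C.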

The target of assay [15] is DNA repair nuclease/redox regulator APEX1 (Homo sapiens) (UniProt P27695). Nature of the assay: Confirmation qHTS Assay for Inhibitors of the Human Apurinic/apyrimidinic Endonuclease 1 (APE1) (AID 2572). Note: potency is the fitted concentration of half-maximal effect; nearly all actives have a fitted effect of over 30% in size. Conditions: purified APE1, fluorogenic abasic-site DNA cleavage. An outline of the steps: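 Confirmation qHTS in dose-response format: APE1 exposed to compound 15 min at RT, then reaction started with 50 nM final TAMRA/BHQ-2 abasic substrate. Three fluorescence reads 60 s apart; endpoint minus initial read gives progress.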

Assay [16] has the same target. Briefly: qHTS FP-Based Assay for Inhibitors of the Human Apurinic/apyrimidinic Endonuclease 1 (APE1) (AID 2573). Note: % is set by controls: 0 for no effect and ±100 for the full control effect. An excerpt:
The apurinic/apyrimidinic endonuclease APE1 is the primary mammalian enzyme responsible for the removal of abasic (or AP) sites in DNA and functions centrally in the base excision DNA repair (BER) pathway. […] Thus, targeting APE1 could improve the efficacy of current treatment paradigms by promoting selective sensitization or protection of diseased and normal cells, respectively.
In order to gain insight into the mode of action of confirmed APE1 inhibitors, we implemented a miniaturized fluorescence polarization assay designed to report on compounds which competitively displace ds-DNA substrate. The fluorescence polarization assay has been implemented in 384- and 1536-well format for binding of TAMRA-labeled double-stranded DNA probe not containing a quencher. The binding of protein to DNA is inhibited by ATA, a general inhibitor of APE1 activity.
See also related primary fluorogenic assay (AID 2517). […]
Three uL of enzyme were dispensed to 1536-well Greiner black solid bottom plates. […] The plates were immediately transferred into ViewLux High-throughput CCD imager (Perkin-Elmer) in order to measure the reaction progress in kinetic mode (three reads every 60 seconds) using 525 nm excitation and 598 nm emission fluorescence protocol. The fluorescence intensity difference between the third and the first time points was used to compute reaction progress.

Chain of Furin (Homo sapiens) (P09958 whole entry, looked up): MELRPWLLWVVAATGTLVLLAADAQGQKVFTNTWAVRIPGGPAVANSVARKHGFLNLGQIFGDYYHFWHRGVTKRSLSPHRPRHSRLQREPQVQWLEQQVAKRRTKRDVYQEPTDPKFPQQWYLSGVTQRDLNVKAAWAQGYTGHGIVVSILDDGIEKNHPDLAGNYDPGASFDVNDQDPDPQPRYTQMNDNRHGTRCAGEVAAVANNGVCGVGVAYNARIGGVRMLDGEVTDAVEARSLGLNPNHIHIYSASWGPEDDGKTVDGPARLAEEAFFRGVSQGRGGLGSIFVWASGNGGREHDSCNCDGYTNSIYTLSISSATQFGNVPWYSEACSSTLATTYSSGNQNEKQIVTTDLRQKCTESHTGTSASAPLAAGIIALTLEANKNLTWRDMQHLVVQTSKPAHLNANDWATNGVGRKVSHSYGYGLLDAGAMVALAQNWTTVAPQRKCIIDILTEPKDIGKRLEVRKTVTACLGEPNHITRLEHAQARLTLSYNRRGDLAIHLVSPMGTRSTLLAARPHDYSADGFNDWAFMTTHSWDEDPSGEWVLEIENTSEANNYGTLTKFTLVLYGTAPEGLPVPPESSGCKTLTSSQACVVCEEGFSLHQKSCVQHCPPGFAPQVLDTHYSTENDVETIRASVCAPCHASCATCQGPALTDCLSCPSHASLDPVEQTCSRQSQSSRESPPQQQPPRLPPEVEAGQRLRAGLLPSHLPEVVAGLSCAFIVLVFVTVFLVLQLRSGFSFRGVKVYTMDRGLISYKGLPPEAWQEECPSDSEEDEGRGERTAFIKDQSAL
Chain of DNA repair nuclease/redox regulator APEX1 (Homo sapiens) (P27695 whole entry, looked up): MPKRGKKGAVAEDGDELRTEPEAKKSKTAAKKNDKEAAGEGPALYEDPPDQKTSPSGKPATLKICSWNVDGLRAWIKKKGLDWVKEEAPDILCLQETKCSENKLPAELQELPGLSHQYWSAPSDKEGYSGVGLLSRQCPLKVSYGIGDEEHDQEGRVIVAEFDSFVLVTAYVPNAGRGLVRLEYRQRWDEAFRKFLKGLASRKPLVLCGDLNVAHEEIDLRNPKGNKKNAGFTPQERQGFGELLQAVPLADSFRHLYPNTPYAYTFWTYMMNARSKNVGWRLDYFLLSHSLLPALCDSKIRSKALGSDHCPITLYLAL
Chain of Cytochrome P450 3A4 (Homo sapiens) (P08684 whole entry, looked up): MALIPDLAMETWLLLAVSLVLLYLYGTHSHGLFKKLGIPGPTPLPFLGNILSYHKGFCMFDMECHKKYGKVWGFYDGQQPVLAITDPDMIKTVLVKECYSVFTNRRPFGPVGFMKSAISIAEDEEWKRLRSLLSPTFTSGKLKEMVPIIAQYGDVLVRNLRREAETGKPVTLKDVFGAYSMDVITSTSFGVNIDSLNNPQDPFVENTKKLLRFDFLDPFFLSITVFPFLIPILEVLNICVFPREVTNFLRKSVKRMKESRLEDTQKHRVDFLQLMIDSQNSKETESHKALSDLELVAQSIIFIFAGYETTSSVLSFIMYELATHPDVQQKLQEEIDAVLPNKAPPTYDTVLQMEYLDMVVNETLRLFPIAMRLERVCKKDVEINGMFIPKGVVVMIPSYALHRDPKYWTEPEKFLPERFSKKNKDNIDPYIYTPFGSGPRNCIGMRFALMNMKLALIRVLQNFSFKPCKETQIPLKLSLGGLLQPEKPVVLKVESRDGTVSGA

With `O=C(Nc1cccc2ccccc12)O[C@@H]1CO[C@H]2[C@@H]1OC[C@@H]2NS(=O)(=O)c1cccc2cccnc12`, the Potency entry (with Furin (Homo sapiens); in assay [1]; in assay [2]) was “inactive” throughout.

In the case of `Cc1cccc(C)c1NS(=O)(=O)c1ccc(NS(=O)(=O)c2ccc3c(c2)OCCO3)cc1`, the Potency entry (with Furin (Homo sapiens); in assay [1]; in [2]) was “inactive” each time. Besides, the values for the Potency in assay [3] and in assay [4] were 200 µM (active) and 126 µM (active), respectively.

On to `N#CC(C#N)=C(N)/C(C#N)=C/c1cc(O)c(O)c(O)c1`, for which the Potency result (in the assay with Furin (Homo sapiens); in assay [5]; in [7]; in assay [4]; in assay [9]) was “inactive” each time. Besides, the values for the Potency in assay [6], in assay [8] and in [3] were 44.7 µM (active), 31.6 µM (active) and 112 µM (active), respectively.

As to `O=C(O)COc1ccc(-c2nccc3c2C(=O)N(Cc2cccc(C(F)(F)F)c2)CC(CNC(=O)c2cccc(Cl)c2)O3)cc1` (stereo not drawn), the Potency result (with Furin (Homo sapiens); in assay [3]; in [9]) was “inactive” throughout. The values for the Potency in assay [2] and in assay [4] were 49.4 µM (active) and 22.4 µM (active), respectively.

As for `Cc1ccc2c(=O)c3ccccc3n(CCCN)c2c1C`, the Potency with Furin (Homo sapiens) is 24.1 µM (active); in assay [5] it was 21.2 µM (active). In addition, the Potency entry in [2] and in assay [10] was “inactive” throughout.

`O=C(O[C@@H]1Cc2c(O)cc(O)cc2OC1c1ccc(O)c(O)c1)c1cc(O)c(O)c(O)c1` (stereo partly drawn): the Potency result (in assay [11]; with Furin (Homo sapiens); in [7]; in [9]) was “inactive” in each case. Moreover, the outcome in assay [12] and in assay [13] was inactive. The activity change, negative = inhibition in [14] (at 57.5 µM (top of the series)) is 6.43% (inactive). The max response in [14] (measured here: cell count channel max response) is -10%; in assay [14] (measured here: lipid channel max response), -4.33%. Also, the Potency was 35.5 µM (active) in [6], 14.1 µM (active) in assay [8], 25.1 µM (active) in [3] and 0.708 µM (active) in [4].

Take `O=c1c(O)c(Br)ccc2c(Br)c(O)c(O)c(O)c12`: the Potency in assay [15] is 0.316 µM (active); with Furin (Homo sapiens), 23.5 µM (active); in assay [6], 39.8 µM (active); in [8], 7.94 µM (active); in assay [3] it was 158 µM (active); in [4], 89.1 µM (active). The compound was classed as inactive in [16]. Also, the Potency entry in [7], in assay [9] and in assay [10] was “inactive” throughout.

With `Cc1oc2c(cc(NS(=O)(=O)c3ccc(Cl)cc3)c3ccccc32)c1C(=O)OCc1ccccc1`, the Potency entry (with Furin (Homo sapiens); in assay [7]) was “inactive” each time. The Potency in assay [6] was 28.2 µM (active); in assay [8] it was 39.8 µM (active).

In the case of `O=C(Nc1c(C(=O)O)oc2ccccc12)c1ccc(C(F)(F)F)cc1`, the Potency entry (with Furin (Homo sapiens); in assay [7]) was “inactive” throughout. Also, the Potency in assay [6] was 15.8 µM (active); in assay [8] it was 25.1 µM (active); in assay [3], 316 µM (active); in assay [4] it was 100 µM (active).

For the compound `O=C(O)c1cccc(-c2ccc(OC(F)(F)F)cc2)c1`, the Potency result (in the assay with Furin (Homo sapiens); in assay [1]; in assay [7]; in assay [3]; in [9]) was “inactive” each time.

On to `N#Cc1ccc(OCC2CN(Cc3c[nH]c4ccccc34)C(=O)c3c(ccnc3-c3ccc(OCC(=O)O)cc3)O2)cc1` (stereo not drawn), for which the Potency result (with Furin (Homo sapiens); in assay [1]; in assay [7]; in [9]) was “inactive” throughout. Moreover, in [4], the Potency was 39.8 µM (active).
